Bioassay records: PubChem BioAssay, several laboratories
SENP7 inh: blocks the human protease SENP7; Q9BQF6; recombinant SENP7, Z-RLRGG-aminoluciferin luminescence, 40 min; inhibition, % at 5 µM; 1.5% of 330,000 active;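 active = inhibition above about 50% at the single test dose, limit read from the data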
SENP6 inh: inhibitors of human SENP6 protease; inhibition, % at 10 µM; Recombinant SENP6 catalytic domain, aminoluciferin luminescence; AID 2599; 1.8% of 330,000 active;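 active = inhibition above about 50% at the single tested dose, limit read from the data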
Target sequence (Q9GZR1 628-1112 limits assumed): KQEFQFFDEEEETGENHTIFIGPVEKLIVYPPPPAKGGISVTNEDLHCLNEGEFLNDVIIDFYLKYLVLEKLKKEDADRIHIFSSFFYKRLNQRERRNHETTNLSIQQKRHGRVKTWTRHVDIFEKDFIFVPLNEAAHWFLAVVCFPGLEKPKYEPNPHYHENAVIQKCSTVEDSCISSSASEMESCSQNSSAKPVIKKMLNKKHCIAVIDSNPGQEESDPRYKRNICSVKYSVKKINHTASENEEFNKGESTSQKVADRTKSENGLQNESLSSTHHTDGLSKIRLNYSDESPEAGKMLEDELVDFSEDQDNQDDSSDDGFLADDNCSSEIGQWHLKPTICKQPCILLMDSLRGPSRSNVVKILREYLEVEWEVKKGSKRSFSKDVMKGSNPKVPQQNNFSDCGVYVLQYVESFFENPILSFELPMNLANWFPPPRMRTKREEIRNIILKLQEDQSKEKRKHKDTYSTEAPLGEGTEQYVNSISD
SENP8 block-1: SENP8 (human) protease inhibition; Q96LD8; inhibition, % at 20 µM; AID 602440; 0.64% of 360,000 active; recombinant SENP8, Nedd8 substrate fluorescence; in the data active = inhibition mostly above about 40%, no sharp cut-off; inactive = mostly below about 27%
Platelet DG rel: platelet dense granule release activity; inhibition, %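 (compounds screened at 7.5 µM in platelet-rich plasma)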; 0.22% of 300,000 active; human platelet-rich plasma, SFLLRN dense granule ATP release, luminescence; AID 1663;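 active = mean replicate score, as percent of positive control, at or above 50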
SENP8 block-2: blocks the human protease SENP8; Q96LD8; purified SENP8, Z-RLRGG-aminoluciferin cleavage, luminescence; inhibition, % at 10 µM; 1.2% of 330,000 active; AID 2540; in the data active = inhibition above about 50%
SENP8 confirm: human SENP8 inhibition, confirmed | 40% of 6,200 active | Recombinant SENP8, Z-RLRGG-aminoluciferin luminescence, 60 min | inhibition, % at 12.5 µM | shares compounds with SENP7 inh;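 active = mean inhibition across replicates above about 50%, limit read from the data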
SENP6 conf: human SENP6 inhibition, confirmed | AID 488915 | inhibition, % at 12.5 µM | recombinant SENP6, Z-RLRGG-aminoluciferin luminescence | 58% of 6,200 active | shares compounds with SENP7 inh
SENP7 confirm: confirmation of human SENP7 protease inhibitors | recombinant SENP7, Z-RLRGG-aminoluciferin luminescence, 40 min | 69% of 6,200 active | shares compounds with SENP7 inh | inhibition, % at 12.5 µM
Casp3 SENP sel: inhibits human caspase-3 in SENP selectivity test; shares compounds with SENP7 inh; purified caspase-3, Z-DEVD-aminoluciferin luminescence, 60 min; inhibition, % at 12.5 µM; 60% of 6,200 active;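 active = mean inhibition above about 50%, limit read from the data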
Target sequence (P42574 28-227 limits assumed): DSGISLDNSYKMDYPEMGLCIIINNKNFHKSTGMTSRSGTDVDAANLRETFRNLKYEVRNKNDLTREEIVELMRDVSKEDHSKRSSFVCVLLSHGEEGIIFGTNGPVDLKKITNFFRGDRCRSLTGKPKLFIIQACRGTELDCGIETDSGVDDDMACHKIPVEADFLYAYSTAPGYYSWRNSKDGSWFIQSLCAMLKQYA
Luc interf: counter-screen for SENP inhibitors: luminescence interference; Pre-incubated SENP8/Z-RLRGG-aminoluciferin, luciferase luminescence interference; shares compounds with SENP7 inh; 39% of 6,200 active; AID 488919; inhibition, % at 12.5 µM;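 active = mean inhibition above about 50% when retested at one dose, limit read from the data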
Each line names hits and unclear results; the compound was inactive in the other large screens (follow-up assays come after a bar, where shown). Rows were chosen to be rich in hits. Some 2.4% of all compounds tested hit in one or more screens of this group.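 Rule for the calls, unless noted: active = mean inhibition above about 50% in the one-dose retest (limit read from the data); inactive = the rest.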

Cc1ccc(-c2nc(-c3nccc4ccccc34)oc2-c2ccccc2)cc1	SENP7 inh 80.5, SENP6 inh 69.5 | SENP8 confirm inactive | SENP6 conf 50.5 | SENP7 confirm 83.8 | Casp3 SENP sel 84.0 | Luc interf 72.2
COc1cccc(CN2CCN(C(=O)c3oc4c(F)cccc4c3C)CC2=O)c1	SENP6 inh 87 | SENP8 confirm inactive | SENP6 conf inactive | SENP7 confirm inactive | Casp3 SENP sel inactive | Luc interf inactive
O=C(Nc1ccc2c(c1)OCO2)c1cc(-c2ccccc2Cl)on1	none
O=C(Nc1csc([N+](=O)[O-])c1)Nc1ccccc1Cl	none
O=C1c2ccccc2C(=O)C1c1ccc2ccccc2n1	SENP7 inh 99.5, SENP6 inh 80.7, SENP8 block-2 81.0 | SENP8 confirm inactive | SENP6 conf inactive | SENP7 confirm inactive | Casp3 SENP sel inactive | Luc interf inactive
NC(=O)c1ccccc1N/C=C/C(=O)c1ccco1	SENP6 inh 72.6 | SENP8 confirm 71.8 | SENP6 conf 69.3 | SENP7 confirm 86.9 | Casp3 SENP sel 86.1 | Luc interf 71.6
CC(c1ccccc1)n1c(N2CCNCC2)nc2c1c(=O)[nH]c(=O)n2C (configuration not stated)	none
c1ccc(CCN(Cc2ccccc2)C2CCN(C3CCCC3)CC2)cc1	none
CC1CCN(C(=O)CSc2ccc(-c3ccccc3)nn2)CC1	none
COC(=O)c1ccc(CN2C(=O)C(C)N(C(=O)c3c(F)cccc3F)c3ccccc32)cc1 (configuration not stated)	none
O=C1/C(=C/c2ccc(O)c(O)c2)Oc2cc(O)ccc21	none (no result: Platelet DG rel)
Cn1cccc1C(=O)/C(C#N)=C/c1ccc(F)cc1	none
COc1ccc(CCC(=O)OCC(=O)NCc2ccc(OC)c(OC)c2)cc1OC	none (no result: Platelet DG rel)
Cc1n[nH]c(C)c1NC(=O)CSc1nnnn1-c1cccc(F)c1	none (no result: Platelet DG rel)
O=[N+]([O-])c1ccccc1CSc1nc2ccccc2o1	SENP6 inh 55 | SENP8 confirm inactive | SENP6 conf inactive | SENP7 confirm inactive | Casp3 SENP sel inactive | Luc interf inactive
c1cnc2ccc(-c3ccc4ncccc4c3)cc2c1	SENP6 inh 76.8, SENP8 block-2 55.4 | SENP8 confirm 72.2 | SENP6 conf 71.1 | SENP7 confirm 87.3 | Casp3 SENP sel 65.4 | Luc interf 75.5
Cc1ccccc1C(=O)O/N=C(\N)c1ccc([N+](=O)[O-])cc1	none
Cc1cccc(C(=O)O/N=C2\CCCc3ccccc32)c1	SENP7 inh 90, SENP6 inh 92, SENP8 block-2 65 | SENP8 confirm inactive | SENP6 conf 88 | SENP7 confirm 98 | Casp3 SENP sel 78 | Luc interf 64
Cc1ccc(C(=O)Nc2cccc(-c3ccc(N4CCOCC4)nn3)c2)cc1[N+](=O)[O-]	SENP7 inh 63, SENP6 inh 67, SENP8 block-2 50 | SENP8 confirm inactive | SENP6 conf inactive | SENP7 confirm inactive | Casp3 SENP sel inactive | Luc interf inactive
Cc1oc2c(c1C(=O)N1CCC(C)CC1)C(=O)c1ccccc1C2=O	SENP6 inh 55 (no result: SENP8 block-1) | SENP8 confirm inactive | SENP6 conf 52 | SENP7 confirm inactive | Casp3 SENP sel inactive | Luc interf inactive
CCc1c(C(=O)NNC(=S)Nc2ccc(S(=O)(=O)Nc3ncccn3)cc2)csc1C	none
Brc1ccc(/C=N/Nc2ccccn2)cc1	SENP7 inh 65 | SENP8 confirm inactive | SENP6 conf inactive | SENP7 confirm 86 | Casp3 SENP sel inactive | Luc interf inactive
Cc1[nH]n(-c2ccc([N+](=O)[O-])cc2)c(=O)c1C=NCCN1CCN(C(=O)c2cccc(F)c2)CC1	SENP7 inh 88, SENP6 inh 90, SENP8 block-2 67 | SENP8 confirm inactive | SENP6 conf inactive | SENP7 confirm inactive | Casp3 SENP sel inactive | Luc interf 57
NC(=O)COc1ccc2cc(-c3ccccc3)c(=O)oc2c1	none
O=C(O/N=C1\CCCc2ccccc21)c1cccc(Cl)c1	SENP7 inh 82, SENP6 inh 83 | SENP8 confirm 66 | SENP6 conf 64 | SENP7 confirm 90 | Casp3 SENP sel 65 | Luc interf inactive
Cc1cc(C(=O)Nc2ccc3c(c2)OCCO3)c(C)o1	SENP7 inh 51 | SENP8 confirm inactive | SENP6 conf inactive | SENP7 confirm 84 | Casp3 SENP sel 81 | Luc interf 67
COc1cccc(NC(=O)c2nc(SC)ncc2Cl)c1	none
CCOc1ccc(-c2nnc(SCC(=O)N3CCNC3=O)o2)cc1	none (no result: Platelet DG rel)
COc1ccc(CN(C)C(=O)[C@H](Cc2ccccc2)NC(=O)c2ccco2)c(OC)c1	none (no result: Platelet DG rel)
COc1ccc(/C=N/Nc2ccccn2)cc1O	SENP6 inh 57, Platelet DG rel 80 | SENP8 confirm inactive | SENP6 conf inactive | SENP7 confirm 77 | Casp3 SENP sel 72 | Luc interf 64
CCCCCCCNC(=O)C1CC(=O)N(C)C(=Nc2ccc(OC)cc2)S1 (configuration not stated)	none
Cc1cccc(/C(N)=N/OC(=O)c2ccoc2C)c1	SENP7 inh 98, SENP6 inh 97, SENP8 block-2 94 | SENP8 confirm 97 | SENP6 conf 97 | SENP7 confirm 102 | Casp3 SENP sel 97 | Luc interf 96
O=C(Nc1ccc2c(c1)OCCO2)c1coc2ccccc2c1=O	SENP7 inh 98, SENP6 inh 98, SENP8 block-2 86 | SENP8 confirm 86 | SENP6 conf 85 | SENP7 confirm 92 | Casp3 SENP sel 71 | Luc interf inactive
CCN(CC)S(=O)(=O)c1cc(NC(=O)CSc2nccn2C)ccc1C	none
O=C(NNc1nc2ccccc2s1)Nc1ccccc1	none
O=C(Nc1ccc(F)c(Cl)c1)c1ccc2c(c1)OCO2	SENP7 inh 76, SENP6 inh 88, SENP8 block-2 81 | SENP8 confirm inactive | SENP6 conf 90 | SENP7 confirm 100 | Casp3 SENP sel 84 | Luc interf inactive
CCc1cc(=O)oc2cc(C)cc(OCC(=O)N[C@@H](CSCc3ccccc3)C(=O)O)c12	none
COCCNC(=O)c1ccc2c3n(nc2c1)-c1ccccc1CO3	none
CSc1ncccc1C(=O)OCc1ccccc1F	SENP6 inh 71.7, SENP8 block-2 50.2 | SENP8 confirm 53.2 | SENP6 conf 55.0 | SENP7 confirm 79.4 | Casp3 SENP sel 51.4 | Luc interf 55.7
COc1ccc(NC(=O)CSc2ncn(-c3ccccc3)n2)cc1Cl	SENP6 inh 93 | SENP8 confirm inactive | SENP6 conf inactive | SENP7 confirm inactive | Casp3 SENP sel inactive | Luc interf inactive
